# Marburg entry inh = inhibitors of Marburg virus binding or cell entry | Marburg virus pseudotyped entry inhibition, cell reporter | 300,000 compounds, 1.8% hits | Potency, µM (doses to about 37.8 µM), actives largely listed as inhibitors | AID 540276; calls by dose curve; tested in HEK293 cells
# VACV mCherry inh = vaccinia inhibition (mCherry reporter). Vaccinia virus mCherry reporter infection, fluorescence. Potency, µM (top dose mostly 36.5 µM), hits mostly inhibitors. 310,000 compounds, 0.63% hits. AID 720579; calls by dose curve; tested in A549 cells; also: nearly all actives have a fitted effect of over 35% in size
# FMDV inh = foot and mouth disease virus antiviral activity. FMDV antiviral cell-based qHTS. Potency, µM (top dose mostly 57.9 µM), actives largely listed as inhibitors. 410,000 compounds, 1.2% hits. AID 1159524; calls by dose curve; tested in HEK293T cells; also: read-out not given here; nearly all actives have a fitted effect of over 45% in size
# HCMV inh = inhibitors of human cytomegalovirus. HFF cells, HCMV-luciferase reporter, 72 h; stronger effect = lower value. activity change, negative = inhibition, % at 57.5 µM. 410,000 compounds, 4.5% hits; in the data active = activity change below about -60%; inconclusive = no clear call, values can overlap the other calls; inactive = above about -39%
#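 Inhibition of viral replication was scored as loss of reporter luminescence in HFFs infected with HCMV-luciferase (MOI 1 PFU/cell) for 72 h; compounds tested at 2 doses, normalized to buffer and Salinomycin controls.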
# Lassa entry inh = inhibitors of Lassa virus binding or cell entry; Lassa virus pseudotype entry inhibition, cell reporter; Potency, µM (doses to about 37.9 µM), actives largely listed as inhibitors; 300,000 compounds, 1.2% hits; AID 540256; calls by dose curve; tested in HEK293 cells; also: nearly all actives have a fitted effect of over 50% in size
# Vaccinia Venus = inhibitors of vaccinia virus (Venus reporter) | Vaccinia virus Venus reporter expression, fluorescence | Potency, µM (top dose mostly 36.5 µM), hits mostly inhibitors | 330,000 compounds, 0.46% hits | AID 720580; calls by dose curve; tested in A549 cells; also: nearly all actives have a fitted effect of over 30% in size
# Numbers stand for hits; – = inactive; ? = inconclusive; · = no result given; ! = a repeat was not active; [ ] = another dose, or the depositor's remark. Shown are actives, neighbours in structure and some others; about 6.5% of the full set was active somewhere.
SMILES,Marburg entry inh,VACV mCherry inh,FMDV inh,HCMV inh,Lassa entry inh,Vaccinia Venus
CCCN(CC(=O)Nc1ccccc1C)C(=O)/C=C/c1ccc(S(=O)(=O)N2CCCCCC2)cc1,11µM,–,–,–,–,–
O=c1[nH]c2ccccc2n1C1CCN(C(c2nnnn2Cc2ccccc2)C2CC2)CC1 (centres undefined),·,–,–,?,·,–
CCCCCc1ccc(-c2cn(CN3C(=O)c4ccccc4C3=O)nn2)cc1,·,–,–,–,·,–
Cc1nc2cc(C(F)(F)F)ccc2n1C1CCN(CC(=O)NC(C)(C)C)CC1,?,·,–,-82,–,·
COCC(=O)Nc1cc(C(=O)N2CCCCC2c2nccs2)c2c(c1)nc(-c1ccncc1)n2C (centres undefined),·,–,–,·,·,–
O=C(NCc1ccccc1)O[C@H]1CC[C@@]23CCCN2C(=O)CCC[C@H]3[C@H]1Cc1ccccc1,·,·,·,–,·,·
O=C1CSC(c2nn(-c3ccccc3)cc2-c2cc3ccccc3oc2=O)N1Cc1ccco1 (centres undefined),?,–,·,–,?,–
Cc1cccc(Cn2c(=O)n(CCc3ccccc3)c(=O)c3c(C)c(C)sc32)c1,–,–,–,–,–,–
Cc1cc(C(=O)COC(=O)CC2Sc3ccccc3NC2=O)c(C)n1-c1cccc(C(F)(F)F)c1 (centres undefined),–,–,–,?,–,–
COC(=O)c1[nH]c2ccccc2c1NC(=O)CN1CCN(c2cccc(Cl)c2)CC1,?,·,14µM,?,–,–
Nc1c(C(=O)c2ccccc2)sc2nsc(SCCN3CCCC3)c12,?,–,–,-90.8,6.31µM,?
CCOCc1cc(CN2CCN(c3cccc(C(F)(F)F)c3)CC2)c(O)c2ncccc12,?,?,?,-100,?,–[7.34 µM]
O=C(Nc1ccc(-c2nc3cccnc3s2)cc1)C1CCCO1 (centres undefined),2.6µM,–,–,–,?,–
Cc1nnc(NC(=O)CSc2ccccc2N)s1,·,·,–,–,·,·
Cc1cc2[nH]c3c4ccccc4nc(C)c3c2cc1C,·,·,–,-101.0,·,·
O=[N+]([O-])c1ccc2nc(-c3ccccc3)cc(-c3ccccc3)c2c1,?,–,–,–,–,–
Cc1ccc(C)c(C(Nc2ccccc2)c2ccc3ccc(C)nc3c2O)c1 (centres undefined),·,7.9µM,–,–,·,?
COc1ccc(-c2c(-c3ccc(C#N)cc3)oc(=O)c3cc(OC)c(OC)cc23)cc1,·,–,–,–,·,–
COc1cccc(C(=O)c2cn(CC(=O)NCCc3ccccc3)c3nc(C)ccc3c2=O)c1,·,–,–,–,–,–
CC(NC(=O)c1cccc(C(F)(F)F)c1)C(c1ccccc1)N1CCOCC1 (centres undefined),–,–,–,-62.5,–,–
Clc1ccc(-c2nnc(NCCN3CCCC3)c3ccccc23)cc1,·,·,0.891µM,–,·,·
COc1ccc(N/C(=N/c2nc(C)cc(C)n2)NC(=O)C(C)C)cc1OC,–,·,·,·,·,·
Cc1c(C(=O)NCc2ccc(Cl)c(Cl)c2)sc(=O)n1Cc1ccc(C(=O)N(C)C)cc1,·,–,?,-69,·,–
Cc1cc(C)c(N=C2CCCN2Cc2ccccc2)c(C#N)c1,–,·,–,–,–,?
O=C(NN=C1C[C@@H](O)[C@H](O)[C@H]2[C@@H]3C(=O)N(Cc4ccc5c(c4)OCO5)C(=O)[C@@H]3CC[C@H]12)OCc1ccccc1,–,·,·,·,?,·
SMILES,Marburg entry inh,VACV mCherry inh,FMDV inh,HCMV inh,Lassa entry inh,Vaccinia Venus
NS(=O)(=O)c1ccc(Nc2nc(-c3ccc(O)cc3O)cs2)cc1,?,–,?,-91.0,–,–
COc1cc(C2C(C(=O)Nc3ccc(C)cc3C)=C(C)Nc3nc4ccccc4n32)cc(OC)c1OC (centres undefined),–,–,–,–,–,–
C=C1C(=O)OC2C1CCC(C)C1C=CC(=O)C12C (centres undefined),11.2µM,11.2µM,?,-96.8,?,?
CC1C(=O)O[C@@H]2C[C@@H](C)[C@@H]3CCC(=O)[C@@]3(C)[C@@H](O)[C@H]12 (some centres undefined),·,–,–,–,·,–
CC1CCCC(NC(=O)c2ccc3c(c2)OCO3)C1C (centres undefined),–,–,–,–,–,–
O=C1CSC(c2cn(-c3ccccc3)nc2-c2cc3ccccc3oc2=O)N1Cc1ccccc1 (centres undefined),?,–[1.46 µM],–,–,11.2µM,?
COc1cc(C2c3cc4c(cc3OC(N3CCCC3)C2C)OCO4)cc(OC)c1O (centres undefined),–,–,–,–,–,–
C1CCN(CCCNC2C3CC4CC(C3)CC2C4)C1 (centres undefined),?,–,–,-84,?,–
COc1ccc(-c2nn(-c3ccccc3)cc2/C=N/NC(=O)c2cccc(S(=O)(=O)Nc3ccccc3Cl)c2)cc1,?,–,–,-101,?,–
CC(C)OCc1cc(CN2CCN(c3cccc(C(F)(F)F)c3)CC2)c(O)c2ncccc12,?,4µM,–,-98,?,–[7.34 µM]
CC[N+](C)(CC)CC(=O)Nc1c(C)cccc1C,·,·,–,·,·,·
COc1ccc(NC(=O)C2CC3C=CC2C3)c([N+](=O)[O-])c1 (centres undefined),–,–,–,–,–,–
Cc1ccc(OCC(O)Cn2c(=N)n(Cc3ccccc3)c3ccccc32)cc1 (centres undefined),?,11µM,–,-74,?,14µM
Cc1cccc(OCC(O)Cn2c(=N)n(CCN3CCCCC3)c3ccccc32)c1 (centres undefined),0.52µM,?,?,-62!,?,?
COc1cc(NC(=O)c2c(Cl)cnn2C)c(OC)cc1Cl,–,–,–,-60,–,–
O=C1NC(=O)C2(CCCc3ccc(N(CCO)CCO)cc32)N1 (centres undefined),·,·,·,–,·,·
Cc1ccnc(Nc2nc(-c3c(C)nc4sccn34)cs2)c1,–,·,?,-76,–,·
CCOc1cc(CN2CCN(c3cccc(C(F)(F)F)c3)CC2)ccc1O,16µM,·,–,–,–,·
CC1CN=C(c2ccc(Cl)cc2)c2c3ccc(C(F)(F)F)cc3[n+]([O-])n21 (centres undefined),·,·,·,–,·,·
O=C(Nc1scc(-c2ccc(Br)cc2)c1C(=O)O)c1ccccc1F,3.2µM,–,–,–,?,–
O=C(NC1CCCCCCC1O)c1ccccc1 (centres undefined),?,–,–,–,–,–
O=C(Nc1ncc(Cc2ccccc2)s1)C1CCN(C(=O)c2ccco2)CC1,·,–,·,·,·,–
Cc1ncc2c(c1CNC(=O)c1ccc3c(c1)OCO3)CCN(C(=O)c1ccc3ccccc3c1)C2,·,–,–,·,·,–
Cc1ccc(C(C)(C)C)c(SCC(=O)Nc2nnc(C)s2)c1,7.1µM,–,–,?,7.1µM,–
C=C1C(=O)OC2CC(C)C3C=CC(=O)C3(C)C(O)C12 (centres undefined),0.631µM,?,8.91µM,·,1.26µM,6.31µM

# Bioassay records from PubChem.
